BoNT A protease: BoNT/A light chain protease inhibitors, primary screen, biochemical, flow cytometry, MLPCN library. multiplex microsphere protease substrate cleavage. inhibition, % at 10 µM. 360,000 compounds, 0.17% hits. AID 588499, 2011
GDH-TPI counter: GDH-TPI coupling enzyme inhibitors, primary screen, artefact control for M. tuberculosis FBA inhibitor project, biochemical, absorbance, full deck. GDH-TPI coupled enzyme counterscreen, NADH absorbance. inhibition, % at 4.8 µM. 360,000 compounds, 1.2% hits; in the data active = inhibition above about 30%
Autofluor counter: flagged as autofluorescent in microsphere protease counterscreen | compound autofluorescence counterscreen, microsphere flow cytometry; stronger effect = higher value | fluorescence intensity (test concentration not listed) | 360,000 compounds, 3.1% hits | AID 624483; in the data active = fluorescence intensity above about 16000; inconclusive = no clear call, values can overlap the other calls
Mtb FBA inh: Mtb FBA enzyme inhibitors, primary screen, biochemical, fluorescence, strain H37Rv | Fructose-bisphosphate aldolase (Mycobacterium tuberculosis (strain ATCC 25618 / H37Rv)), … | purified M. tuberculosis FBA, fluorescence read-out | inhibition, % at 1 µM | 360,000 compounds, 2.3% hits | AID 588726, 2011; in the data active = inhibition above about 27%
BoNT-F LC inh: BoNT/F light chain protease inhibitors, primary screen, biochemical, flow cytometry, MLPCN library; Multiplex microsphere protease cleavage assay; Botulinum neurotoxin type F light chain protease (Clostridium botulinum); inhibition, % at 10 µM; 360,000 compounds, 0.22% hits; in the data active = inhibition above about 35%, passing the limit was not always enough; inconclusive = no clear call, values can overlap the other calls
Anthrax LF inh2: Bacillus anthracis LF protease inhibitors, primary screen, biochemical, multiplex microsphere, MLPCN library; multiplex microsphere protease cleavage assay; inhibition, % at 10 µM; 360,000 compounds, 0.12% hits; AID 588501, 2011
Of the large screens only hits and unclear results are named; the others gave an inactive call. An excerpt weighted towards active compounds, which were near 6.6% of everything screened. Cut-off read from the data, not from the text of the source, unless noted: active = inhibition above about 30%; inconclusive = no clear call, values can overlap the other calls; inactive = below that.

Cc1nnsc1Sc1ccccc1C(=O)O	none
Cc1cc(C(=O)Cn2c(CO)nc3ccccc32)c(C)n1C	none
Cc1ccnc(NC(=O)CCc2c(C)nc3ncnn3c2C)c1	Autofluor counter 20457
COC(=O)c1ccc(-c2nc3ccccc3[nH]2)cc1	Mtb FBA inh active
COC(=O)c1cc(C(=O)c2cc(Cl)ccc2O)coc1=N	none
O=c1[nH]c(=S)[nH]c2c1C(c1cccc(C(F)(F)F)c1)OC(CCc1ccccc1)C2 (configuration not stated)	none (no result: GDH-TPI counter, Mtb FBA inh)
CNc1cncc(-c2cccc(C(C)=O)c2)n1	none
O=C1N=C(N2CCCCC2)S/C1=C\c1ccncc1	none
Cc1cc2c(ncn2Cc2ccccc2)c(N)c1C	none
CCOC(=O)c1ccc(-c2ccc(/C=N/NC(=O)c3cncc(Br)c3)o2)cc1	BoNT-F LC inh inconclusive
COc1ccc(N=C(C)C2=C(O)c3ccccc3C2=O)cc1	GDH-TPI counter 36
COc1ccccc1N1CC(C(=O)OCC(=O)c2ccc(F)cc2)CC1=O (configuration not stated)	Autofluor counter 23806
O=C(O)c1ccc(Nc2nc(-c3cccnc3)cs2)cc1O	GDH-TPI counter 43.4, BoNT-F LC inh inconclusive
O=C(CN1CCCC1)N1c2ccccc2C=Cc2ccccc21	none
CCc1c(C#N)c(N)nc(SCC(=O)OCc2ccccc2)c1C#N	Autofluor counter 17979
C/C(=N\NC(=O)c1cc(C)oc1C)c1ccc(C)c([N+](=O)[O-])c1	none
COc1ccc(Cn2nnnc2C(c2cc3cc(C)ccc3[nH]c2=O)N2CCN(C)CC2)cc1 (configuration not stated)	none
CCN1/C(=C/C=C/c2sc3ccccc3[n+]2CC)Sc2ccccc21	BoNT A protease 31.6
COc1ccc(-c2nnn(CC(=O)N(CC(=O)NC3CCCC3)Cc3cccs3)n2)cc1OC	Autofluor counter 24334
Cc1n[nH]c(C)c1C(=O)CC1(O)C(=O)N(Cc2ccccc2)c2ccc(Br)cc21 (configuration not stated)	Autofluor counter 22972
CC(=O)Nc1cc(-c2ccccc2N(C)C)cn2c(-c3cccc(C(F)(F)F)c3)cnc12	none
CCN(CC)CCCNc1oc(-c2ccccc2[N+](=O)[O-])nc1C#N	none
CCOC(=O)C1CCCN(CC(O)COc2ccccc2C(C)=O)C1 (configuration not stated)	Autofluor counter 22881
O=C(O)c1ccc(CN2C[C@@H](CO)O[C@@H](n3cnc4c(NCc5ccco5)ncnc43)C2)cc1	none
CCCCc1c(-c2ccccc2OC)ncn1Cc1cccc(-c2ccccc2)c1	none (no result: GDH-TPI counter, Mtb FBA inh)
O=C(NCCc1ccc(Cl)cc1)C1CCC(=O)N1Cc1ccccc1Cl (configuration not stated)	Autofluor counter 22400
CCN(CC)c1nc(-c2ccc(C(=O)NN)cc2)nc(-c2ccc(C(=O)NN)cc2)n1	none
CC1CCCCC1N1CN=C(Nc2nc3ccccc3s2)NC1 (configuration not stated)	Autofluor counter 23381
CNc1ccccc1C(=O)OCC(C)=O	Mtb FBA inh 62
CCC(/C=C1\Sc2ccc(OC)cc2N1CC)=C\c1sc2ccc(OC)cc2[n+]1CCCS(=O)(=O)[O-]	BoNT A protease 100, Anthrax LF inh2 48
C[C@H](CO)N1C[C@H](C)[C@@H](CN(C)Cc2ccccc2)Oc2c(NS(=O)(=O)c3cn(C)cn3)cccc2C1=O	none
Cc1ccc(CNC(=O)CCn2nc(-c3ccc(Cl)cc3)ccc2=O)cc1	Autofluor counter 18881
Cc1cc(C)n(CC(O)COCc2ccco2)n1 (configuration not stated)	BoNT A protease inconclusive, Autofluor counter 23131
Nn1c(SCc2cccc3ccccc23)nnc1-c1ccco1	Autofluor counter 22596
Cc1ccccc1-c1nnc(SCC(=O)N(C)c2c(N)n(Cc3ccccc3)c(=O)[nH]c2=O)n1C	none
Cc1cc(=O)oc2cc(OCC(=O)N3CCc4ccccc4C3)ccc12	none
CCC(CC)C(=O)N1N=C(c2ccc(NS(C)(=O)=O)cc2)CC1c1ccccc1 (configuration not stated)	Mtb FBA inh active
O=C(NC1(C(F)(F)F)C(=O)Nc2c1c(=O)[nH]c(=O)n2Cc1ccccc1)c1ccc(Cl)cc1 (configuration not stated)	Autofluor counter 16519
CC(=O)Nc1c(-c2ccccc2)c2cc(Br)ccc2[nH]c1=O	none
O=C(CCc1ccccc1)Nc1cccnc1Cl	BoNT-F LC inh 66, Anthrax LF inh2 inconclusive
N=c1c(S(=O)(=O)c2ccccc2)cc2c(=O)n3ccccc3nc2n1Cc1cccnc1	Autofluor counter inconclusive
CSc1ccc(/C=N/n2nnnc2N)cc1	GDH-TPI counter 43, Autofluor counter 22907
COc1ccc(CCNC(=O)c2cc3c(=O)n4ccccc4nc3n(Cc3ccco3)c2=N)cc1OC	none
CCN(C(=S)Nc1ccc(Oc2ccccc2)cc1)c1ccccc1	none
COc1ccc(NS(=O)(=O)c2cccc(C(=O)NCC(c3ccc(OC)cc3)N3CCCCC3)c2)cc1 (configuration not stated)	none
CCCCn1c(O)c(C(C)=Nc2cccc(C(=O)O)c2)c(=O)[nH]c1=O	BoNT A protease inconclusive, Autofluor counter 21668
O=C1CSC(c2ccccn2)N1c1ccc(Br)cc1 (configuration not stated)	none
COc1ccc(C2=NCCn3nc4cc(OC)ccc4c32)cc1	none
C#CCSc1nnc(-c2sc(-c3ccccc3)nc2C)n1C	Mtb FBA inh 36
N=c1oc2ccc3ccccc3c2cc1-c1nc(-c2ccccc2)cs1	BoNT A protease 34.2, Anthrax LF inh2 32.0
Cc1ccc(O)c(C(=O)c2cnn(C(=O)Cc3csc(C)n3)c2)c1	none
CCCCc1cc(=O)oc2cc(OC(C)C(=O)NCCN3CCOCC3)c(Cl)cc12 (configuration not stated)	none
CCCCNC(=S)NNC(=O)c1csc(C)c1	Autofluor counter 22322
Cn1c(=O)c2c(nc(SCCN3CCOCC3)n2Cc2cccc3ccccc23)n(C)c1=O	Autofluor counter 19656
